For 29 molecules, growth results are on record in PubChem BioAssay (NCI).

What all share (assay): NCI-60 one-dose screen, 48 h (100 = growth as untreated, 0 = no growth, -100 = all killed)
Holding throughout (conditions): 10 µM unless noted

Assay [1] relates to HCT-15 colon.
Assay [2] concerns HT29 colon.
The subject of assay [3] is SNB-75 CNS.
In assay [4] the test system is SNB-19 CNS.
Assay [5] relates to U251 CNS.
Assay [6] has as its system SK-MEL-5 melanoma.
In assay [7] the test system is UACC-62 melanoma.
Assay [8] relates to LOX IMVI melanoma.
Assay [9] deals with SK-MEL-28 melanoma.
Assay [10] deals with PC-3 prostate.

The panel holds about 83,000 compounds, 20% with a hit somewhere; the sample as a whole holds those more often.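 Cells were grown in 96-well plates and exposed to the test compound at a single concentration for 48 hours; results are reported as percent growth, with values below 10 considered active.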 A number with no mark means an inactive call. Calls of active or inactive are those of the source.

As for `C/C(=N\O)[C@H]1C[C@]23CC[C@]4(C)[C@H](CC[C@@H]5[C@@]6(C)CC/C(=N/O)C(C)(C)[C@@H]6CC[C@]54C)[C@H]2[C@H](C)C1(C)OC3`, the growth in [1] is 105%; in assay [2], 113%; in assay [3] it was 72%; in [4], 97.7%; in [5], 110%; in [6], 100%. Also, the values for the growth in assay [7], in [8] and in assay [9] were 89.7%, 98.2% and 110%, respectively.

Take `C=CC(=O)N1CCC=C(c2cc3c(N[C@H](C)c4ccccc4)ncnc3[nH]2)C1`: the growth in assay [1] is 73.2%; in [2] it was 66.5%; in assay [3], 3.25% (active); in [4], 77.1%; in assay [10], 68.9%; in assay [6] it was 85.7%. Moreover, the growth was 68.5% in [7], 57.5% in assay [8] and 91.6% in [9].

For `CCCn1cnc2c(c1=N)C(c1ccc(OC)cc1)c1sc3c(CC)cccc3c1O2` (centres undefined), the growth in assay [1] was 18.9%; in [2], 5.9% (active); in [3], 16.5%; in assay [4], 22%; in assay [5], 20.5%; in assay [6], 30.3%. Moreover, the growth in assay [7] was 15.9%; in assay [8], 27.4%; in [9], 57.8%.

As to `C#Cc1nc(C(C)=O)cs1`, the growth in assay [1] was 99.4%; in assay [2] it was 110%; in assay [3], 85.5%; in [4] it was 102%; in assay [5] it was 102%; in [6] it was 104%. Also, the growth is 94.3% in [7], 94.7% in assay [8] and 106% in assay [9].

On to `CCOC(=O)c1c(Nc2ccccc2)nn2c(-c3ccc(Cl)cc3)ccnc12`, for which the growth in assay [1] is 77.8%; in assay [2], 83.7%; in assay [3], 88%; in [4], 72.1%; in assay [5], 81.5%; in assay [6] it was 80.2%. Besides, the results for the growth in assay [8] and in assay [9] were 64.5% and 87.2%, respectively.

For `C#CCNC1CCC(c2csc(C#C)n2)=C1C` (centres undefined), the growth in assay [1] was 96.6%; in assay [2] it was 50.7%; in assay [3], 113%; in assay [4] it was 90.6%; in [5], 4.13% (active); in assay [6], 90%. Further, the growth is 76.8% in assay [7], -90.7% (active) in [8] and 97% in assay [9].

For the molecule `CCCCNNC(=O)c1ccc(-c2cccc(F)c2F)cc1`, the growth in [1] was 55.1%; in assay [2] it was 10.6%; in [3], 80.7%; in assay [4], 54.6%; in assay [5], 36%; in assay [6] it was 5.84% (active). The values for the growth in assay [7], in assay [8] and in [9] were 8.48% (active), 21.8% and 25.7%, respectively.

On to `N#Cc1ccccc1Cn1c2nc(=N)c3ccccc3c-2nc2ccccc21`, for which the growth in [1] is 41.5%; in [2] it was 15.4%; in [3], 93.8%; in [4] it was 65.8%; in assay [10] it was 56.8%; in assay [6] it was 32.5%. Besides, the growth in assay [7] is 56.5%; in assay [8], 51.1%; in assay [9] it was 90.2%.

Take `Cc1c(F)cc(C(N)=O)cc1NCC(=O)Nc1ccc([N+](=O)[O-])cc1`: the growth in [1] is 94%; in assay [2], 105%; in [3], 47.2%; in assay [4] it was 98.5%; in assay [5] it was 109%; in assay [6], 95.7%. Moreover, the growth in [7] was 84.2%; in [8], 84.1%; in assay [9], 103%.

Turning to `CCO/C=N/C1=C(C#N)C(c2ccc(F)cc2)c2sc3c(C)cccc3c2O1` (centres undefined), the growth is 11.9% in assay [1]; 9.76% (active) in [2]; 8.13% (active) in assay [3]; 18.2% in [4]; 21.8% in [5]; 4.34% (active) in [6]. The results for the growth in assay [7], in assay [8] and in [9] were 12.8%, 9.65% (active) and 56.2%, respectively.

Regarding `COc1ccccc1NC1=C(Cl)C(=O)c2nc(C)ccc2C1=O`, the growth was -47% (active) in assay [1]; 75% in [2]; 105% in [3]; 38.9% in assay [4]; 62.8% in [5]; -93.3% (active) in assay [6]. Also, the figures for the growth in [7], in [8] and in [9] were -45.8% (active), -73% (active) and 14.1%, respectively.

Take `Cn1ccnc1C(=O)/C=C/c1ccc(NC(=O)c2ccc(F)cc2)cc1`: the growth was 16.9% in assay [1]; 7.13% (active) in assay [2]; 46.9% in assay [3]; 28.1% in [4]; 23.3% in assay [5]; 68.2% in assay [6]. For the same molecule, the results for the growth in assay [7], in assay [8] and in [9] were 49.9%, 6.38% (active) and 90.9%, respectively.

`CC1=NC2=NN3C(=NN2C(c2ccccc2)=C1)N=NC(c1ccc(Br)cc1)=C3c1ccc(Br)cc1`: the growth is 103% in [1]; 105% in [2]; 117% in assay [3]; 98.1% in assay [4]; 97.1% in [10]; 106% in assay [6]. For the same molecule, the values for the growth in assay [7] and in [8] were 89.9% and 100%, respectively.

Take `C[C@@H](Nc1ncnc2ccc(-c3cnc(Cl)c(NS(C)(=O)=O)c3)cc12)c1ccccc1`: the growth in assay [1] was 66%; in assay [2], 64.6%; in [3], -14.7% (active); in [4], 64%; in assay [5], 67.9%; in assay [6], 66.3%. Further, the growth is 35.6% in assay [7], 40.2% in assay [8] and 50.4% in assay [9].

With `CCOc1ccccc1NC1=C(Cl)C(=O)c2nc(C)ccc2C1=O`, the growth in assay [1] is -76.6% (active); in assay [2], 20%; in assay [3], 101%; in [4] it was 46.5%; in [10], 4.34% (active); in assay [6], -97.8% (active). Moreover, the growth in [7] is -29.1% (active); in assay [8], -82.2% (active); in [9], 14.6%.

`CNC(=O)c1cc(Oc2ccc3nc(NC(=O)c4cccc(OC(F)(F)F)c4)sc3c2)ccn1`: the growth is 81.7% in [1]; 86% in assay [2]; 45.5% in assay [3]; 81.3% in [4]; 84.3% in assay [5]; 78.4% in assay [7]. The figures for the growth in assay [8] and in assay [9] were 85.2% and 85.3%, respectively.

On to `ClC(Cl)c1nc(-c2ccco2)n2nc(-c3ccccc3)cc2n1`, for which the growth was 12.8% in [1]; 0.803% (active) in [2]; 88.5% in assay [3]; 8.35% (active) in [4]; -0.0523% (active) in assay [5]; 98.1% in assay [6]. Also, the growth was 98.2% in [8] and 12.4% in assay [9].

In the case of `O=C1CCCC2=C1C(c1c[nH]c3ccc(Br)cc13)Cc1cc(Br)ccc1N2` (centres undefined), the growth in assay [1] is 26.5%; in assay [2] it was 12.2%; in assay [3], 39.8%; in [4], 32.6%; in [5], 31.6%; in assay [6], 43%. Besides, the growth in [7] is 10.4%; in [8] it was 14.1%; in assay [9] it was 54.3%.

Regarding `NS(=O)(=O)c1ccc(Nc2nc(SCC(=O)c3ccc(Cl)cc3)nc3c2CCCC3)cc1`, the growth in assay [1] is 22.1%; in assay [2], 8.57% (active); in assay [3], 85.8%; in assay [4], 65.9%; in assay [10], 31.4%; in assay [6] it was 65.8%. For the same molecule, the growth in assay [7] was 48.2%; in assay [8], 23.6%; in assay [9] it was 68.5%.

For `O=C(Nc1nc2ccc([N+](=O)[O-])cc2s1)Nc1ccccc1Cl`, the growth is 29.5% in assay [1]; 53.6% in assay [2]; 21.7% in assay [4]; 29.2% in assay [5]; 17.3% in [10]; -22.5% (active) in assay [6]. Besides, the growth in [7] is 6.62% (active); in [9], 49.5%.

On to `O=C(Nc1cccc(Cl)c1)Nc1nc2ccc([N+](=O)[O-])cc2o1`, for which the growth in [1] was 13.7%; in assay [2], 14.3%; in assay [4], 19.7%; in [5] it was 6.13% (active); in assay [10], 5.64% (active); in assay [6], -13% (active). Further, the growth in [7] is 2.02% (active); in [9] it was 26%.

For `CCC(CC)N1C(=O)/C(=c2\sc3n(c2=O)NC2C(N=3)N(CC)C(=O)N2CC)c2ccccc21` (centres undefined), the growth in assay [1] was 34.5%; in assay [2] it was 44.7%; in assay [3] it was 67.9%; in assay [4], 71.4%; in assay [10] it was 43.9%; in [6], 55.6%. Further, the growth in assay [8] was 39.3%.

On to `CC(c1ccccc1)N1CSc2nc3ncncc3n2C1` (centres undefined), for which the growth in assay [1] is 37.3%; in [2], 30.4%; in assay [3], 51.5%; in [4], 99.5%; in assay [10], 42.4%; in assay [6], 49.3%. Moreover, the results for the growth in assay [7], in assay [8] and in assay [9] were 20.6%, 10.1% and 96.9%, respectively.

Take `O=C(Nc1ccc(Br)cc1)Nc1nc2ccc([N+](=O)[O-])cc2s1`: the growth in [1] is -11.3% (active); in [2], 7.76% (active); in assay [4], 19.1%; in [5] it was 0.478% (active); in [10], 0.887% (active); in assay [6], -82.2% (active). For the same molecule, the growth is -19.6% (active) in assay [7] and 6.25% (active) in [9].

`COc1cccc2cc(-c3cc4ccccc4[nH]3)/c(=N\NC(=O)c3ccc(Cl)cc3)oc12`: the growth in assay [1] was 20.3%; in assay [2], 67%; in assay [4], 47.4%; in assay [5], 34.6%; in assay [6], 48.4%; in assay [7], 16.1%. The growth in assay [9] is 42.6%.

As to `COc1cc(OC)cc(C(=O)Nc2sc3c(c2C(N)=O)CCC(=O)C3)c1`, the growth was 10.9% in [1]; 39.6% in assay [2]; 47.9% in assay [3]; 25.1% in [4]; 8.96% (active) in [10]; 63.1% in assay [6]. For the same molecule, the growth is 20.4% in assay [7], 22.1% in [8] and 48% in assay [9].

`CC/C(=C/c1cc(OC)ccc1O)c1ccc2cc(OC)ccc2[o+]1`: the growth in assay [1] is 23.9%; in assay [2] it was 15.7%; in assay [3], 48.3%; in assay [4], 47.3%; in assay [10], 40%; in assay [6] it was 40.7%. The growth in assay [7] is 21.4%; in assay [8] it was 60%; in assay [9], 61.8%.

In the case of `Cc1ccc(CSc2nc(-c3ccc(Cl)cc3)c(C#N)c(N3CCOCC3)n2)cc1`, the growth in assay [1] was 95.9%; in [2], 91.2%; in assay [3], 108%; in [4] it was 95.4%; in [6], 96.5%; in assay [7] it was 73.1%. Also, the growth in assay [8] is 96.6%; in assay [9], 93.8%.

In the case of `c1n[nH]cc1-c1nc2ccc3[nH]ncc3c2c2c1CCCC2`, the growth in assay [1] was 12.7%; in assay [2], 24%; in assay [3] it was 7.62% (active); in [4], 23.1%; in assay [10], 23.1%; in assay [6], 16.1%. Also, the growth in [7] is -0.281% (active); in [8], 18.8%; in [9], 18.3%.
